# Sm TGR inh: qHTS Assay for the Inhibitors of Schistosoma Mansoni Peroxiredoxins; hit rate 3% among 360,000; Potency, µM (series often up to 114 µM), for inactives: at the highest dose activity change, negative = inhibition, usual class: inhibitors; AID 485364, 2010; Schistosoma mansoni thioredoxin glutathione reductase (TGR), Q962Y6; purified TGR, DTNB reduction, TNB absorbance 405 nm; also: % is scaled to controls: 0 for no effect and ±100 for the full control effect; nearly all actives have a fitted effect of over 60% in size
#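 First, TGR (20 nM dispensed) and NADPH were mixed with compound. Second, a 15 min room-temperature incubation followed. Third, further NADPH and then DTNB were added to start the reaction. Finally, TNB absorbance was monitored kinetically.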
# SARS PLP yeast: qHTS of Yeast-based Assay for SARS-CoV PLP. Potency, µM (highest dose often 32.9 µM), inactives show top-dose activity, positive = growth rescue, hits mostly activators. S. cerevisiae expressing SARS-CoV PLpro, growth rescue. hit rate 0.19% among 330,000; calls by dose curve; also: 0% is about no effect; nearly all actives have a fitted effect of over 55% in size
# Pf growth 48h: Primary qHTS for delayed death inhibitors of the malarial parasite plastid, 48 hour incubation; hit rate 5.9% among 310,000; AID 504832, 2011; P. falciparum luciferase growth in erythrocytes, 48 h; Potency, µM (top dose mostly 28.7 µM), for inactives: at the highest dose activity change, negative = inhibition, actives largely listed as inhibitors; also: % is scaled to controls: 0 for no effect and ±100 for the full control effect
#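 Erythrocytes infected with P. falciparum carrying an integrated firefly luciferase reporter (2% hematocrit, 0.1% parasitemia final) were exposed to compounds in RPMI 1640 with 0.5% Albumax at 37 C, 5% CO2. Growth inhibition was scored as reduced luminescence.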
# Pf growth 96h: Primary qHTS for delayed death inhibitors of the malarial parasite plastid, 96 hour incubation | P. falciparum luciferase reporter growth, 96 h | Potency, µM (titrated, usually from 28.7 µM), inactives show top-dose activity change, negative = inhibition, hits mostly inhibitors | hit rate 6.9% among 320,000 | AID 504834, 2011; also: % is scaled to controls: 0 for no effect and ±100 for the full control effect
#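 Parasite growth measured via integrated firefly luciferase reporter in P. falciparum. Infected erythrocytes at 2% hematocrit, 0.05% parasitemia final were treated 96 hours at 37 C under 5% CO2, and luminescence was read.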
# An asterisk follows results filed as active; ? = inconclusive; / = no result shown. The list is not random: actives were taken first. Their share in the collection is about 12%. Unless noted, calls follow the shape of the dose curve; as a rule, active = well fitted curve in the direction sought with a large enough effect; inconclusive = small, poorly fitted or top-dose-only effect, or another doubt; inactive = no such curve, though single readings can be large; an effect the other way counts as inactive or inconclusive. Potency is read from the fitted curve at half-maximal effect.
SMILES,Sm TGR inh,SARS PLP yeast,Pf growth 48h,Pf growth 96h
Cn1c(=O)c2cc(S(=O)(=O)Nc3cc(C(=O)O)cc(C(=O)O)c3)ccc2n(C)c1=O,5.1%,-2.0%,42.6%,25.3%
O=C(C[N+]12CC[N+](CC(=O)c3ccc(F)cc3)(CC1)CC2)c1ccc(F)cc1,-20.9%,0.3%,27.1%,0.0%
CCOC(=O)CSc1nc2ccc(Nc3nc(N4CCOCC4)nc(N4CCOCC4)n3)cc2s1,17.0%,5.1%,-23.7%,-29.6%
COc1cc(CCN2C(=O)N[C@@H](c3cccc(C(F)(F)F)c3)C(C(C)=O)=C2C)cc(OC)c1OC,1.3%,6.0%,13.1µM*,10.4µM*
Cc1ccc(OCCCn2c(-c3ccc(Cl)cc3)nc3ccccc3c2=O)c(C)c1,0.4%,/,/,/
Nc1nc(N)c2c(ccc3nccc32)[nH]1,8.9%,1.7%,1.65µM*,3.7µM*
COCCn1c(-c2cccc([N+](=O)[O-])c2)nc2c1c(=O)[nH]c(=O)n2Cc1ccccc1,0.6%,10.2%,?,11.7µM*
Cc1cccc2c1-c1sc(C(=O)Nc3nccs3)cc1CO2,-1.5%,-19.0%,/,8.28µM*
CC(C)c1nnc(NC(=O)CCC(=O)N2CCC(Cc3ccccc3)CC2)s1,-0.1%,-2.6%,-3.2%,?
CCCCc1cc(=O)oc2cc(C)cc(OCC(=O)N3C[C@H]4C[C@@H](C3)c3cccc(=O)n3C4)c12,24.4%,-4.2%,10.4µM*,?
CC(C(=O)NCCc1ccc(F)cc1)N1CCN(Cc2ccccc2)CC1 (stereo not drawn),-9.7%,-1.1%,?,5.22µM*
CC1(C)Cc2c(cnn2-c2ccccc2)C(NC(=O)c2ccoc2)C1 (stereo not drawn),4.1%,4.1%,10.4µM*,?
CCc1ccc(NC(=O)c2cc(-c3ccco3)on2)cc1,-21.4%,6.2%,277.9%,2.94µM*
CCCn1c(=N)c(C(=O)NCc2cccnc2)cc2c(=O)n3ccccc3nc21,0.0%,/,/,/
CCN(CC)S(=O)(=O)c1ccc2c(c1)N(CC(=O)N1CCN(c3cccc(OC)c3)CC1)C(=O)CO2,7.8%,/,/,/
CCN(CC(=O)NCc1ccc(F)cc1)C(=O)Cc1ccc(OC)cc1,-5.1%,0.2%,?,-27.8%
CCCCn1c(N)c(N(CC)C(=O)CCNC(=O)NC23CC4CC(CC(C4)C2)C3)c(=O)[nH]c1=O,5.1%,3.8%,-29.5%,-6.0%
COc1ccc(S(=O)(=O)c2cc3cc(C(C)(C)C)cc(O)c3oc2=O)cc1,-13.5%,/,/,/
CCN1CCN(C2=NC(=O)/C(=C/c3ccc(C)o3)S2)CC1,?,-1.4%,-2.4%,13.1µM*
O=C(Nc1ccc(S(=O)(=O)Nc2ncccn2)cc1)c1ccccc1,1.2%,-11.8%,0.0%,1.17µM*
CC(C)c1nc2sc(C(=O)O)c(N)c2c2c1CCCC2,-26.7%,-0.7%,?,13.1µM*
Cc1cccc(N2CCN(C3=NC(=O)/C(=C\c4cn[nH]c4-c4ccccc4)S3)CC2)c1,-5.9%,-17.0%,5.22µM*,11.7µM*
Cc1ccc2c(c1)c1c(n2CC(O)CNC(C)(C)C)CCCC1 (stereo not drawn),-9.6%,-2.5%,/,?
Cc1ccc(Cn2nc3c4cc(F)ccc4n(Cc4ccc(F)cc4)cc-3c2=O)cc1,14.2%,0.0%,32.6%,0.7%
OC(CCN1CCCCC1)(c1ccccc1)c1ccccc1,1.0%,-0.8%,?,?
SMILES,Sm TGR inh,SARS PLP yeast,Pf growth 48h,Pf growth 96h
CC(C)(C)OC(=O)NCCCCCNC(=O)c1[nH]cnc1C(=O)Nc1ccon1,5.1%,0.5%,?,5.22µM*
Cc1ccc(C)c(Cn2nnc(C(=O)Nc3ccc4c(c3)OCCO4)c2N)c1,4.9%,0.9%,?,-7.2%
COC(=O)c1cc2sc(C)cc2n1Cc1nc(-c2ccc(C)cc2)oc1C,3.3%,/,/,/
Cc1cc2c(C)cc(=O)[nH]c2cc1NC(=O)CCl,10µM*,0.3%,?,8.28µM*
O=C(Nc1ccccc1Br)c1ccc(N2CCCC2=O)cc1,7.3%,-3.6%,85.9%,165.1%
C[C@@H]1[C@H](O)[C@@H](C)/C=C/C=C/C=C/C=C/C=C/C=C/C=C/[C@H](O[C@@H]2O[C@H](C)[C@@H](O)[C@H](N)[C@@H]2O)C[C@@H]2O[C@](O)(C[C@@H](O)C[C@@H](O)[C@H](O)CC[C@@H](O)C[C@@H](O)CC(=O)O[C@H]1C)C[C@H](O)[C@H]2C(=O)O,/,/,-16.1%,-13.4%
COC(=O)C1=C(c2cccc(C#N)c2)C[C@@H]2CC[C@H]1N2C(=O)NCCc1ccccc1,-7.8%,1.7%,?,?
CC(C)(C)C(=O)Nc1cccc(-c2nnc(-c3cccc(NC(=O)C(C)(C)C)c3)o2)c1,0.0%,12.5%,4.65µM*,?

# Assay outcomes: PubChem BioAssay, National Center for Advancing Translational Sciences (NCATS)
